Assay results reported in PubChem BioAssay AID588458 (Sanford-Burnham Center for Chemical Genomics, 2011).
Where “and” joins values, the source holds several entries; their conditions need not be identical. Equal entries are not always repeated. About 3,000 (0.83%) of roughly 360,000 compounds were called active. Rule as the data show it: active = inhibition above about 50%; inactive = the rest. The full list was thinned out, with actives kept by preference. More than one record can exist for a structure, and the calls need not agree.

The compounds below were run against DNA (cytosine-5)-methyltransferase 1 (Homo sapiens) (UniProt P26358) (assay: human DNMT1 methyltransferase inhibitors, primary screen, biochemical, molecular beacon, fluorescence, HinP1I cleavage, uHTS (AID 588458)). Details: at 10 µM, stronger effect = higher value.
DNA (cytosine-5)-methyltransferase 1 (Homo sapiens), sequence (P26358 504-1616 limits assumed): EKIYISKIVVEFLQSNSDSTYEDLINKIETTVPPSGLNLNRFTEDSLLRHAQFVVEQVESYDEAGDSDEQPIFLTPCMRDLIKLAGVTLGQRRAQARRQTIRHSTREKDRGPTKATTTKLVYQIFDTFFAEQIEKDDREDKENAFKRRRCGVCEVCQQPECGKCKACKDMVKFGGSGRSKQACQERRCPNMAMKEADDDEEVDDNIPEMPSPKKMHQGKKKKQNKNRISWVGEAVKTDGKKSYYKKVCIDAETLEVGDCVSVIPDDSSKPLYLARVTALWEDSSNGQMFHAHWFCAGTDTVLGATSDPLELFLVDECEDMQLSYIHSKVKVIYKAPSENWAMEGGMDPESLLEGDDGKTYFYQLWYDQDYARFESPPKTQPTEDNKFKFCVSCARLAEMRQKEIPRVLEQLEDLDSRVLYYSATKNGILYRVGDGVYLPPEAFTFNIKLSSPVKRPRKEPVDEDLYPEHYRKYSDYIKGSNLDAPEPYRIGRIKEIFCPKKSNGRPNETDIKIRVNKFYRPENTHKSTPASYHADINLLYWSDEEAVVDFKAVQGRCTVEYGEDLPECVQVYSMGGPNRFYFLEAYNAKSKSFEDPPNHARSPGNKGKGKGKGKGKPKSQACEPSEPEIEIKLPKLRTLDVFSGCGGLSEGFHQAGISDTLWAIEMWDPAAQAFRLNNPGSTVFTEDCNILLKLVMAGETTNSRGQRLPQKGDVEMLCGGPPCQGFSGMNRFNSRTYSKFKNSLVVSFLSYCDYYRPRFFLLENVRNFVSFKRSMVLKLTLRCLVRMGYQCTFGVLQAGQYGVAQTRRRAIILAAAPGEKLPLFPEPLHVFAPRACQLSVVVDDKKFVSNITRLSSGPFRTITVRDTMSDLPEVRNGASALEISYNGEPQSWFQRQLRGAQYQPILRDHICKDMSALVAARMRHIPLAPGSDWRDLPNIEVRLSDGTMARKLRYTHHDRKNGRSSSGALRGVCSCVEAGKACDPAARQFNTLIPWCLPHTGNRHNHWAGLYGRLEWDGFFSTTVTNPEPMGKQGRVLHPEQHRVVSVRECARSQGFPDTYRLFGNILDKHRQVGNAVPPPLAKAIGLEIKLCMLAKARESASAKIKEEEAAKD

| SMILES | inhibition (reported as % activation of signal) |
| --- | --- |
| O=C(NNc1c2ccccc2nc2ccccc12)c1cc2ccccc2cc1O | -19.2% (inactive) |
| O=C(Nc1ccc2ccccc2c1)Nc1ccc2snnc2c1 | -8.95% (inactive) |
| NC(CSC1(c2ccccc2)c2ccccc2-c2ccccc21)C(=O)O (centres undefined) | 38.3% (inactive) |
| CCCC/C=C/c1cccc2nncn12 | 5.75% (inactive) |
| Cc1onc(-c2ccccc2)c1C(=O)Nc1ccccc1C#N | 86.5% (active) and -2.35% (inactive) |
| O=C(Nc1cccc(-c2nc3ccccc3[nH]2)c1)c1ccc(C(=O)Nc2cccc(-c3nc4ccccc4[nH]3)c2)cc1 | 56.8% (active) |
| CCN(C(=O)CSc1nc(N)cc(=O)[nH]1)C1CCS(=O)(=O)C1 (centres undefined) | 84.1% (active) |
| COc1ccc(/C=C/C(=O)c2c(O)cc(OC)cc2OC)cc1 | -2.91% (inactive) |
| O=C(CCC(=O)N/N=C/c1ccc(Br)o1)N/N=C/c1ccc(Br)o1 | 17% (inactive) |
| COc1ccc(C(CC(=O)Nc2ccc(C)cc2)NC(=O)C(F)(F)F)cc1 (centres undefined) | 1.22% (inactive) |
| CCOc1ccccc1/C=c1\sc2nc(-c3ccco3)nn2c1=O | 93.3% (active) |
| N#Cc1cccc(NC(=O)COC(=O)c2ccccc2C(=O)c2ccc(Cl)c([N+](=O)[O-])c2)c1 | -3.9% (inactive) |
| COc1ccc(NCc2nnc(SCc3ccccc3)n2-c2ccc(OC)cc2)cc1 | -3.05% (inactive) |
| CCc1ccc(NC(=O)CS(=O)CC(=O)N2CCN(c3ccccc3F)CC2)cc1 (centres undefined) | 1.59% (inactive) |
| CC1CCCCN1C(=O)CCS(=O)(=O)Cc1ccccc1 (centres undefined) | -2.02% (inactive) |
| Cc1n[nH]c(=O)nc1N/N=C/c1cccs1 | 3.53% (inactive) |
| Cc1ccc(-n2c(SCC(=O)N3CCC(C(=O)O)CC3)nc3ccccc3c2=O)cc1C | -1.54% (inactive) |
| CCCCC(=O)N/N=C(\C)CC(=O)Nc1cc(Cl)ccc1OC | 2.33% (inactive) |
| CN(C)S(=O)(=O)N1CCN(c2ccc([N+](=O)[O-])cc2)CC1 | -0.57% (inactive) |
| O=C(Cc1ccc([N+](=O)[O-])cc1)NCCS(=O)(=O)N1CCN(c2ccccc2)CC1 | -1.35% (inactive) |
| COc1ccc(CC(=O)Nc2ccc(-c3nnc(-c4ccc(C)cc4)o3)cc2)cc1 | 58.3% (active) |
| O=C1CSc2ccc(S(=O)(=O)NCc3ccccc3)cc2N1 | -1.62% (inactive) |

| SMILES | inhibition (reported as % activation of signal) |
| --- | --- |
| CCC(=O)N1CCCC1(C)C(=O)Nc1ccc2c(c1)CCN2C(C)=O (centres undefined) | -1.12% (inactive) |
| CCOC(=O)c1cccc(NC(=O)c2ccc(F)cc2F)c1 | 2.92% (inactive) |
| CC(=O)NC1C(Oc2ccc(C)cc2)OC2COC(c3ccco3)OC2C1O (centres undefined) | 3.51% (inactive) |
| CCCOc1ccc(Cc2c(Cl)nc(SC)nc2NC)cc1 | 5.36% (inactive) |
| COCCNC(=O)CN(Cc1ccco1)C(=O)CCC(=O)Nc1nccs1 | 0.73% (inactive) |
| COc1cc(C(C)=O)ccc1OC(C)C(=O)Nc1ccc(S(=O)(=O)N2CCCC2)cc1 (centres undefined) | -3.33% (inactive) |
| O=C(Nc1nonc1-c1ccc(Cl)cc1)c1ccco1 | 9.05% (inactive) |
| CC1(C)C2CC=C(/C=N/NC(=O)c3ccc(Cl)cc3)C1C2 (centres undefined) | 2.7% (inactive) |
| Cc1ccc(C(=O)NNC(=O)CSc2nnc3ccccn23)cc1 | -3.3% (inactive) |
| CC1CCN(C(=O)C2CCN(S(=O)(=O)N3CCC4(CC3)OCCO4)CC2)CC1 | 1.13% (inactive) |
| Clc1ccccc1CSc1nnc(-c2ccco2)c(-c2ccco2)n1 | 92.8% (active) |
| O/N=C1\CC2(Cc3nonc31)OCCO2 | 77.1% (active) |
| COC(=O)/C(=C\Nc1ccccc1)NC(=O)c1ccc(Cl)cc1Cl | -1% (inactive) |
| Cc1ccc(-c2nnc(-c3ccc(NC(=O)c4cccs4)cc3)o2)cc1 | 62.6% (active) |
| CC1C(c2ccccc2)=[N+]([O-])C2(CCCC2)N1O (centres undefined) | 1.84% (inactive) |
| O=C(CN1CCCSc2ccccc21)N1CCN(S(=O)(=O)c2cccc(F)c2)CC1 | 89.2% (active) |
| COc1ccc(Cl)cc1NC(=O)COC(=O)c1ccc(Br)o1 | -6% (inactive) |
| Cc1ccccc1CC1(CO)CCCN(Cc2ccc3c(c2)OCCO3)C1 (centres undefined) | -0.5% (inactive) |
| Cc1noc(C)c1COc1ccccc1C(=O)N(C)CC(=O)Nc1cccc(F)c1 | 1.78% (inactive) |
| COc1ccc(C(=O)N2CCN(c3ccc(C(C)=O)cc3F)CC2)cc1S(=O)(=O)NC1CC1 | 3.83% (inactive) |
| O=C(NCc1ccncc1)c1ccc(NS(=O)(=O)c2cccc([N+](=O)[O-])c2)cc1 | -0.75% (inactive) |
| CCC(=O)Nc1cccc(C2=NOC3(C2)C[C@@H](C(N)=O)N(C(=O)c2cc([N+](=O)[O-])cc([N+](=O)[O-])c2C)C3)c1 (some centres undefined) | 4.19% (inactive) |
